Data on 20 molecules can be found in PubChem BioAssay (NCI).

This is part of a sample that, as a whole, favours compounds with a hit. Of some 79,000 tested, about 15% had one in any assay. A number with no mark means an inactive call. Activity calls are given as the source filed them. No stated cut-off is given here; in the data, active means growth inhibition above about 70%; inactive means the rest.

Assay [1] can be described thus: NCI Yeast Anticancer Drug Screen. Data for the rad50 strain (AID 155).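 Further: 0% = growth of vehicle-only cultures of the same strain.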 As to conditions: S. cerevisiae rad50 strain growth inhibition; at 50.0 µM; active compounds read high. In a few lines:
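Readout: growth inhibition relative to vehicle-treated cultures. Compound exposure was carried out in a genetically defined yeast strain deficient in DNA damage repair.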

A short description of assay [2]: NCI Yeast Anticancer Drug Screen. Data for the mec2-1 strain (AID 157). The settings on record: S. cerevisiae mec2-1 strain, at 50.0 µM, active compounds read high. In a few lines:
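Readout is yeast growth inhibition, normalised to vehicle-treated controls, in the mec2-1 strain exposed to compound.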

A short description of assay [3]: NCI Yeast Anticancer Drug Screen. Data for the sgs1 mgt1 strain (AID 161).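 Further: 0% = growth of cultures given vehicle only.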 The settings on record: S. cerevisiae sgs1 mgt1 strain, at 50.0 µM, active compounds read high. In a few lines: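 Percent growth inhibition was derived by comparing compound-exposed mutant yeast with vehicle-exposed cultures. The strain carries alterations in DNA damage repair.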
Assay [4] is described as follows: NCI Yeast Anticancer Drug Screen. Data for the cln2 rad14 strain (AID 165).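 Further: 0% = growth equal to vehicle treated cultures.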 The settings on record: S. cerevisiae cln2 rad14 strain, at 50.0 µM, active compounds read high. In a few lines:
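Relative to vehicle controls, growth inhibition of compound-treated cln2 rad14 yeast was recorded.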

Assay [5] can be described thus: NCI Yeast Anticancer Drug Screen. Data for the bub3 strain (AID 167). As to conditions: S. cerevisiae bub3 mutant strain, at 50.0 µM, active compounds read high. In a few lines:
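Readout: yeast growth inhibition, expressed relative to vehicle-only wells. The test organism is a mutant strain from a panel with lesions in DNA repair or checkpoint genes.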

Assay [6] can be described thus: NCI Yeast Anticancer Drug Screen. Data for the mlh1 rad18 strain (AID 175). As to conditions: S. cerevisiae mlh1 rad18 strain growth inhibition; at 50.0 µM; active compounds read high. In a few lines: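 Test agents were incubated with a yeast strain of defined genotype (DNA damage repair defect). Inhibition of growth was derived by comparison with vehicle-exposed cultures.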

`CSc1ccc(OC(=O)Nc2ccc(Cl)c(Cl)c2)cc1C`: the growth inhibition in assay [1] is 95.3% (active); in assay [2], 96.5% (active); in assay [3] it was 96.9% (active); in assay [4] it was 95% (active); in assay [5] it was 94.7% (active); in assay [6], 95.1% (active).

Consider `CCCS(=O)(=O)CCC(=O)c1ccccc1`, for which the growth inhibition in assay [1] is -4%; in assay [2], -7.9%; in assay [3], -9%; in assay [4], -13.8%; in assay [5], 0.85%; in assay [6] it was 2.7%.

With `CCCCCCCCCCCCCCCCS(=O)(=O)N/N=C/c1ccccc1O`, the growth inhibition in assay [1] is 25.9%; in assay [2] it was 26.2%; in assay [3], 30.2%; in assay [4], 18.2%; in assay [5], 6.2%; in assay [6] it was 20.2%.

In the case of `Cc1c(C)c(C(C)O)c(C)c(C(C)O)c1C` (stereo not given), the growth inhibition in assay [1] was 4.55%; in assay [2], 5.65%; in assay [3], 17.6%; in assay [4], 21.6%; in assay [5], 11.7%; in assay [6], 18.6%.

Turning to `COc1cccc(C(=O)C(CCC#N)c2ccccc2)c1` (stereo not given), the growth inhibition is 24.8% in assay [1]; 18.5% in assay [2]; 31.4% in assay [3]; 20.9% in assay [4]; 42.8% in assay [5]; 9.75% in assay [6].

Consider `CCOC(=O)c1c(C)n2c3c(cccc13)CCC2`, for which the growth inhibition was 23.4% in assay [1]; 16.9% in assay [2]; 3.05% in assay [3]; 61.6% in assay [4]; 8.6% in assay [5]; 12.8% in assay [6].

With `C=C(C)CCCCCCCCC`, the growth inhibition is -4.8% in assay [1]; -5.8% in assay [2]; 17.6% in assay [3]; 1.4% in assay [4]; 3% in assay [5]; -3.25% in assay [6].

`CSCCC(C(=O)O)N(C)C` (stereo not given): the growth inhibition in assay [1] was -4.3%; in assay [2], -21.3%; in assay [3], -17.3%; in assay [4], -2.9%; in assay [5] it was -19.6%; in assay [6], -18%.

In the case of `NNc1cn[nH]c(=O)c1Cl`, the growth inhibition in assay [1] is -16.6%; in assay [2] it was -28.2%; in assay [3] it was -10.1%; in assay [4] it was 4.4%; in assay [5], -3.85%; in assay [6], -26.4%.

As for `CN(C)C(=S)Oc1cc(Cl)c(Cl)cc1Cl`, the growth inhibition in assay [1] was 86.1% (active); in assay [2], 95.6% (active); in assay [3], 91.3% (active); in assay [4] it was 81.8% (active); in assay [5], 91.3% (active); in assay [6], 96% (active).

For `O=C(c1no[n+]([O-])c1C(=O)c1csc2ccccc12)c1csc2ccccc12`, the growth inhibition is -9.7% in assay [1]; -2.2% in assay [2]; -31.9% in assay [3]; -39.9% in assay [4]; -10.3% in assay [5]; -0.25% in assay [6].

Turning to `O=C(Nc1cccc(C(=O)Nc2ccc(S(=O)(=O)O)c3cc(S(=O)(=O)O)cc(S(=O)(=O)O)c23)c1)Nc1cccc(C(=O)Nc2cccc3c(S(=O)(=O)O)c(S(=O)(=O)O)cc(S(=O)(=O)O)c23)c1`, the growth inhibition in assay [1] is -0.25%; in assay [2], 7.2%; in assay [3], 0.65%; in assay [4], 47.9%; in assay [5] it was 12.9%; in assay [6], 13.7%.

In the case of `Cc1c(OC(C)C(=O)O)ccc2c(-c3ccccc3)cc(=O)oc12` (stereo not given), the growth inhibition in assay [1] was 2.95%; in assay [2] it was 12.7%; in assay [3] it was 23.9%; in assay [4], 27.2%; in assay [5], 5.9%; in assay [6] it was 38.2%.

`O=C1N=C(c2c[nH]c3ccccc23)C(=O)N1`: the growth inhibition in assay [1] was -1.8%; in assay [2] it was 6.9%; in assay [3], 15.9%; in assay [4], 12.6%; in assay [5], -1.45%; in assay [6], 8.8%.

Turning to `CCCCCCCCCCCCCCC(=O)OCCN(C)C`, the growth inhibition in assay [1] was -3.6%; in assay [2], -18%; in assay [3], 1.45%; in assay [4], -18.2%; in assay [5], 8.35%; in assay [6], -10.1%.

For `CCOc1ccccc1C(=O)Oc1ccc(C)cc1`, the growth inhibition was -4.6% in assay [1]; -19.2% in assay [2]; 7.1% in assay [3]; -3.85% in assay [4]; -5.5% in assay [5]; 24.1% in assay [6].

On to `Cc1ccc(NC(=O)/C=C/c2ccccc2)cc1`, for which the growth inhibition was -2.85% in assay [1]; -8.1% in assay [2]; -3.15% in assay [3]; -3.95% in assay [4]; 10.2% in assay [5]; 10.9% in assay [6].

Consider `CNC(=O)c1ccc(C(C)C)cc1`, for which the growth inhibition in assay [1] is 0.3%; in assay [2] it was -1.95%; in assay [3] it was -5.3%; in assay [4] it was -10.7%; in assay [5], 4.2%; in assay [6], 0.65%.

For the molecule `CCC(=O)C(OC(C)=O)C(OC(C)=O)C(OC(C)=O)C(COC(C)=O)OC(C)=O` (stereo not given), the growth inhibition in assay [1] was -1.95%; in assay [2] it was -1.15%; in assay [3], -8.1%; in assay [4] it was 27.8%; in assay [5], -3.95%; in assay [6], 13.8%.

Regarding `CCS(=O)(=O)c1ccc(NC(=O)OC2CCCCCC2)cc1`, the growth inhibition in assay [1] is -2.65%; in assay [2], -2.25%; in assay [3], 25.8%; in assay [4], -1.25%; in assay [5], 12.3%; in assay [6], 7.8%.
